From PubChem BioAssay (NCATS)
“And” between values parts separate entries of the source, which are not always exact repeats. Equal entries are not always repeated. Records with an inconclusive call do not appear. Entries that show only a call come without a potency. The source made the active and inactive calls. Unless noted, the call rests on the fitted dose curve; in most records, active means well fitted curve in the direction sought with a large enough effect; inconclusive means small, poorly fitted or top-dose-only effect, or another doubt; inactive means no such curve, though single readings can be large; an effect the other way counts as inactive or inconclusive.

Tests used:
[1] = biological target: Cytochrome P450 2D6 (Homo sapiens) (UniProt P10635); test: Cytochrome P450 family 2 subfamily D member 6 (CYP2D6) small molecule antagonists: luciferase biochemical (cell-free) qHTS assay (AID 1645840; active means well fitted curve in the direction sought with a large enough effect in the repeat runs; an effect the other way counts as inactive or inconclusive; further: nearly all actives have a fitted effect of over 55% in size; further: potency means the concentration at half of the fitted maximal effect)
Sequence of Cytochrome P450 2D6 (Homo sapiens) (P10635 whole entry, looked up): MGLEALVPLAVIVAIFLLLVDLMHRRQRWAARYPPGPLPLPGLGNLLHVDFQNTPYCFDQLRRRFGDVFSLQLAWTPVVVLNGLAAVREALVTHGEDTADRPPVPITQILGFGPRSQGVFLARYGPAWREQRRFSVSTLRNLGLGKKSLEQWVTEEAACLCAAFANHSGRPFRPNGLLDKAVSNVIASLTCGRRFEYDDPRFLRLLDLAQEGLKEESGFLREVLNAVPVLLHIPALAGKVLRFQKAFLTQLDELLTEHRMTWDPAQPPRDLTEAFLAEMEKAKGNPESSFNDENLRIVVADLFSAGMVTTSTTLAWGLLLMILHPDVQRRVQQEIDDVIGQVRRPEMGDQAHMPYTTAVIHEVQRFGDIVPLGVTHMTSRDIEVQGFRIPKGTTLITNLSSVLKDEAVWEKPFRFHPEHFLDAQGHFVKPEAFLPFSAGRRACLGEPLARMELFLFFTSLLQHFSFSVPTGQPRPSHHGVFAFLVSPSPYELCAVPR
How it was run: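 P450-Glo luminescent screen: recombinant CYP2D6 enzyme–proluciferin substrate mix preincubated with compound 10 min at room temperature, then NADPH regeneration added for 1 h at room temperature. Detection reagent added for 20 min; luciferin light read as relative luminescence units.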

[2] = biological target: Cytochrome P450 2C9 (Homo sapiens) (UniProt P11712); test: Cytochrome P450 family 2 subfamily C member 9 (CYP2C9) small molecule antagonists: luciferase biochemical (cell-free) qHTS assay (AID 1645842; active means well fitted curve in the direction sought with a large enough effect in the repeat runs; an effect the other way counts as inactive or inconclusive; further: nearly all actives have a fitted effect of over 55% in size; further: potency means the concentration at half of the fitted maximal effect)
Sequence of Cytochrome P450 2C9 (Homo sapiens) (P11712 whole entry, looked up): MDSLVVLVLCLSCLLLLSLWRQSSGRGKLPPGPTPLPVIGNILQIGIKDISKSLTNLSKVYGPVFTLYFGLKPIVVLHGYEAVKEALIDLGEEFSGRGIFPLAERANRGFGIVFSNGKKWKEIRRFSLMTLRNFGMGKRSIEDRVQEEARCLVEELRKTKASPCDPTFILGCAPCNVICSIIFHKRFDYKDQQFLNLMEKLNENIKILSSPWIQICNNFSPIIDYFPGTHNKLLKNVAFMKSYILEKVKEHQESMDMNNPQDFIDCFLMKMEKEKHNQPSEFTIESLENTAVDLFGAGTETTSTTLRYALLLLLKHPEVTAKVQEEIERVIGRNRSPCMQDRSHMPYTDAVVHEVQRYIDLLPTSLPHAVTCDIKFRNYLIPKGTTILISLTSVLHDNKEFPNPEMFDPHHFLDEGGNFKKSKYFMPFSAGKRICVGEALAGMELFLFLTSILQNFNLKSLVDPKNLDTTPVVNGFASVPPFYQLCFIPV
How it was run: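 Luminescence, after 20 min with luciferin detection reagent, reflected CYP2C9 turnover during a 1 h NADPH-driven reaction at 37C. Enzyme-substrate mix contained 0.4% bovine serum albumin and was preincubated with compound 10 min at room temperature.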

[3] = biological target: Glutathione peroxidase 1 (Homo sapiens) (UniProt P07203); test: Primary qHTS Assay for Inhibitors of Recombinant Selenoprotein Glutathione Peroxidase 1 (GPX1) (AID 1845191); further: nearly all actives have a fitted effect of over 65% in size
Sequence of Glutathione peroxidase 1 (Homo sapiens) (P07203 whole entry, looked up): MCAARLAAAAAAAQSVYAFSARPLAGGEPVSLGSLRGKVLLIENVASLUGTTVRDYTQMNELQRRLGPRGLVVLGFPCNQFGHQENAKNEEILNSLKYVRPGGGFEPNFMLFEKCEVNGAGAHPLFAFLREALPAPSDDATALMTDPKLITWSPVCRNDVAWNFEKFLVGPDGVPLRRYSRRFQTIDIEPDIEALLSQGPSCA
How it was run: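 GR-coupled assay: compounds preincubated 30 min at room temperature with GPX1, then reaction started with CHP; final 10 nM GPX1, 1 mM GSH, 0.5 mM CHP, 0.5 mM NADPH, 100 nM GR, 0.01% BSA, pH 7.5 Tris buffer. NADPH fluorescence (340/450 nm) read at 0 and 15 min.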

[4] = biological target: Phospholipid hydroperoxide glutathione peroxidase GPX4 (Homo sapiens) (UniProt P36969); test: Primary qHTS Assay for Inhibitors of Recombinant Selenoprotein Glutathione Peroxidase 4 (GPX4) (AID 1845192); further: nearly all actives have a fitted effect of over 65% in size
Sequence of Phospholipid hydroperoxide glutathione peroxidase GPX4 (Homo sapiens) (P36969 whole entry, looked up): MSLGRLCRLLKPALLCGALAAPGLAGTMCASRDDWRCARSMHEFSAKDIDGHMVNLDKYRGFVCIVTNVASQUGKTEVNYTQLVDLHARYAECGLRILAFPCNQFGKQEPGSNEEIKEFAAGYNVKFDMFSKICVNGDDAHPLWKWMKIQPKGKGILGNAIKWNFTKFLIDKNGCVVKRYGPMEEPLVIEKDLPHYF
How it was run: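 GR-coupled assay: recombinant GPX4 preincubated 30 min with compound at room temperature; final 200 nM GPX4, 1 mM GSH, 0.5 mM cumene hydroperoxide, 0.5 mM NADPH, 100 nM GR, 0.01% BSA, pH 7.5 Tris. NADPH fluorescence (340/450 nm) read at 0 and 15 min.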

[5] = qHTS drug screen for cell cycle checkpoint inhibitors in PARPi-resistant BRCA-mutant ovarian cancer cell lines. (AID 1963452; calls by dose curve); conditions: PEO1/OlaR viability, CellTiter-Glo luminescence, 96 h, stronger effect = lower value
How it was run: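 PEO1, PEO4 and PEO1/OlaR ovarian cancer cells, 600 per well, exposed 96 h at 37C to a dilution series. Viability read by CellTiter-Glo luminescence, normalized to DMSO and empty wells; activity summarized as Z-AUC.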

[6] = biological target: Rap guanine nucleotide exchange factor 3 (Homo sapiens) (UniProt O95398); test: Confirmatory qHTS for antagonist of cAMP-regulated guanine nucleotide exchange factor 3 (EPAC1) (AID 1645880); further: potency means the concentration at half of the fitted maximal effect; nearly all actives have a fitted effect of over 55% in size
Sequence of Rap guanine nucleotide exchange factor 3 (Homo sapiens) (O95398 whole entry, looked up): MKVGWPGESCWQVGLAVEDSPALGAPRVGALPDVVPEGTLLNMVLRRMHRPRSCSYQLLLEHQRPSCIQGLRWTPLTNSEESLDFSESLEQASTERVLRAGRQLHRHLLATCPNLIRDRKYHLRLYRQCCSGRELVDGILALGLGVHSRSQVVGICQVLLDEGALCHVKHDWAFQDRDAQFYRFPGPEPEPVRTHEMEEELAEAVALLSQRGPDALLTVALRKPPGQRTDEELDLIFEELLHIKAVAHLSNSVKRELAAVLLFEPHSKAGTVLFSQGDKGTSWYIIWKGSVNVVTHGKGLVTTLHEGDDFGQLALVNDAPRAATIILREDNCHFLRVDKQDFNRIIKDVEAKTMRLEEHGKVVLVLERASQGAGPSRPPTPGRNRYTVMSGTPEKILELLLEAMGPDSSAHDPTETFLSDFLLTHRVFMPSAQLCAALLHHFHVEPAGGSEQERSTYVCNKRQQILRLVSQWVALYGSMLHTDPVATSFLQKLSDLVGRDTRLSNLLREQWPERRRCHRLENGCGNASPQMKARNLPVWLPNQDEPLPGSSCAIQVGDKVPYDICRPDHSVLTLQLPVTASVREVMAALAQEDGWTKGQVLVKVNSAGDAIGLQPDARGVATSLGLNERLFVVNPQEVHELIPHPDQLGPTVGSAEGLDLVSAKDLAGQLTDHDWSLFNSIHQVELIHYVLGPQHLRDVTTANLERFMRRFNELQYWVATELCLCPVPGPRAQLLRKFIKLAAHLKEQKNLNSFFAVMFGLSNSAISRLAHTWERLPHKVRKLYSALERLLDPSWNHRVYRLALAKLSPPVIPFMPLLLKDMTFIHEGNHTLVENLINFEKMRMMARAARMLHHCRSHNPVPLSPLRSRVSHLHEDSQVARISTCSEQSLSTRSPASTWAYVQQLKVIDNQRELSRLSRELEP
How it was run: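 Nucleotide exchange uses 100 nM EPAC1, 250 nM RAP1B-BODIPY-GDP and 50 uM GDP, with compounds in a concentration-titration series. After 5 min at room temperature, fluorescence (480 nm ex/540 nm em) is read every 5 min for 30 min. Data are normalized to control ATA and DMSO.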

[7] = biological target: Rap guanine nucleotide exchange factor 3 (Homo sapiens) (UniProt O95398); test: Confirmatory qHTS for agonist of cAMP-regulated guanine nucleotide exchange factor 3 (EPAC1) (AID 1645881);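 further: EPAC1 catalysed release of BODIPY-GDP from Rap1B seen as fluorescence loss; nearly all actives have a fitted effect of over 75% in size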
[8] = biological target: Rap guanine nucleotide exchange factor 4 (Homo sapiens) (UniProt Q8WZA2); test: Confirmatory qHTS for antagonist of cAMP-regulated guanine nucleotide exchange factor 4 (EPAC2) (AID 1645885); further: nearly all actives have a fitted effect of over 25% in size
Sequence of Rap guanine nucleotide exchange factor 4 (Homo sapiens) (Q8WZA2 whole entry, looked up): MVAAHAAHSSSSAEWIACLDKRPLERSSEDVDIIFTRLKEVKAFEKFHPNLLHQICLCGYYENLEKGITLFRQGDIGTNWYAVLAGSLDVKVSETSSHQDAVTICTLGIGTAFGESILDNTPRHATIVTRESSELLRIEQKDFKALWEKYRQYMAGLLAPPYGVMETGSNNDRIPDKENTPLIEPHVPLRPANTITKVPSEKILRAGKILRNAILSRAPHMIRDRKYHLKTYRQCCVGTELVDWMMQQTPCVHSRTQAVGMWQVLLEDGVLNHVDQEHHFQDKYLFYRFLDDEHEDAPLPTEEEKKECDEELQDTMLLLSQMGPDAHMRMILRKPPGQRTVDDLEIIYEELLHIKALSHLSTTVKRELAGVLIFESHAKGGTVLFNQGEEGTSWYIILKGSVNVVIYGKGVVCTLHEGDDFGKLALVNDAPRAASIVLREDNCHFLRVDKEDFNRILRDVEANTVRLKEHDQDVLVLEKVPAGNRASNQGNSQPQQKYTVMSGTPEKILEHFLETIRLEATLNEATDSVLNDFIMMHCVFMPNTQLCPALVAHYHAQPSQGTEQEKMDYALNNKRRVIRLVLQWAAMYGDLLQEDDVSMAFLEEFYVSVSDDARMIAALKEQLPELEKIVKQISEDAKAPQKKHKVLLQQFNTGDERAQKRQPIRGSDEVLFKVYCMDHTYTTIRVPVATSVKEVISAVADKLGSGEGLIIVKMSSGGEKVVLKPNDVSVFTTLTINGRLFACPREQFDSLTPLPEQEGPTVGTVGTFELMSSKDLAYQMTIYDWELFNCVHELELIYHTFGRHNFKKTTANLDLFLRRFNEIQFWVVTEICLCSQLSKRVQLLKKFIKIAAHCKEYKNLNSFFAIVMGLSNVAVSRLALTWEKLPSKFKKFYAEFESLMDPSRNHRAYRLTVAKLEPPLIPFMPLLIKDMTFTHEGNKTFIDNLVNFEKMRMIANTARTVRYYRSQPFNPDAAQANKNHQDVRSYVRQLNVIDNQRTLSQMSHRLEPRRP

[9] = biological target: Rap guanine nucleotide exchange factor 3 (Homo sapiens) (UniProt O95398); test: Counterscreen qHTS for antagonist of cAMP-regulated guanine nucleotide exchange factor 3 (EPAC1) (AID 1645888);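 further: fluorescence loss as bound BODIPY-GDP is released from Rap1B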
How it was run: (§1)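 Rap1B–BODIPY-GDP (250 nM) with 50 uM GDP; compounds pin-transferred to 9.74 nM–152 uM final (activator) or from 7.32 nM upwards (inhibitor). Fluorescence Ex/Em 480/540 nm read at 5 and 30 min, then after adding cAMP or buffer, at room temperature.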

[10] = biological target: Rap guanine nucleotide exchange factor 3 (Homo sapiens) (UniProt O95398); test: Counterscreen qHTS for agonist of cAMP-regulated guanine nucleotide exchange factor 3 (EPAC1) (AID 1645889); further: nearly all actives have a fitted effect of over 40% in size
How it was run: as §1

[11] = biological target: Rap guanine nucleotide exchange factor 4 (Homo sapiens) (UniProt Q8WZA2); test: Confirmatory qHTS for agonist of cAMP-regulated guanine nucleotide exchange factor 4 (EPAC2) (AID 1645884);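 further: nucleotide exchange releases bodipy-GDP from Rap1 and this lowers its fluorescence; nearly all actives have a fitted effect of over 65% in size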
[12] = biological target: N-terminal Xaa-Pro-Lys N-methyltransferase 1 (Homo sapiens) (UniProt Q9BV86); test: Confirmatory qHTS for Inhibitors of N-terminal methyltransferase 1 (NTMT1): MTaseGlo Assay (AID 1645874); further: potency means the concentration at half of the fitted maximal effect; nearly all actives have a fitted effect of over 65% in size
Sequence of N-terminal Xaa-Pro-Lys N-methyltransferase 1 (Homo sapiens) (Q9BV86 whole entry, looked up): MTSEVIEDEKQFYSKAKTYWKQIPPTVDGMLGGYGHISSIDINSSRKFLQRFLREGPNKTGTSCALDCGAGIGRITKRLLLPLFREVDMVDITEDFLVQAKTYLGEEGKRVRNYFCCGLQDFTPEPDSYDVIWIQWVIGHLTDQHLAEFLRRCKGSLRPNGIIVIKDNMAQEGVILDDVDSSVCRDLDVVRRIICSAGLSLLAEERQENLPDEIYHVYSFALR
How it was run: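 Compounds are incubated with 125 nM NTMT1 and 100 uM SAM for 15 min before the SPKRIA peptide (1 uM) starts a 30 min room-temperature methylation. SAH is measured by coupled luciferase luminescence and curves fitted to a Hill equation.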

[13] = measured here: PEO1 parental Z-AUC

## CN[C@@H](C)C(=O)N[C@H](C(=O)N1CCC[C@H]1c1nc(C(=O)c2ccc(F)cc2)cs1)C1CCCCC1
[1]
  Potency: inactive
[2]
  Potency: inactive
[3]
  Potency: inactive
[4]
  Potency: inactive
[5]
  Z-AUC: -0.196 (inactive)
[5]; [13]
  Z-AUC: -0.329
[5]; measured here: PEO4 Z-AUC
  Z-AUC: -0.73

## Cc1cccn2c(=O)cc(CSc3nnc(NC(=O)COc4ccccc4)s3)nc12
[1]
  Potency: inactive
[2]
  Potency: 6.74 µM (active)
[6]
  Potency: 67.5 µM (active)
[7]
  Potency: inactive
[8]
  Potency: inactive
[9]
  Potency: inactive
[10]
  Potency: inactive

## COc1ccc(CCNC(=O)Cn2nc(C)c3c(C)n(-c4ccc(C)cc4)nc3c2=O)c(OC)c1
[1]
  Potency: 8.49 µM (active)
[2]
  Potency: 8.49 µM (active)
[6]
  Potency: 67.5 µM (active)
[7]
  Potency: inactive
[11]
  Potency: inactive
[8]
  outcome: inactive [at 12.7 µM]
[9]
  Potency: inactive
[10]
  Potency: inactive

## CCOc1cc(C(=O)Nc2ccc(-c3nc4ncccc4o3)cc2C)cc(OCC)c1OCC
[2]
  Potency: 7.56 µM (active)

## CCn1c(N)c(C(=O)NC)c(=O)c2ccc(C#C[C@@](C)(O)COC)nc21
[1]
  Potency: inactive
[4]
  Potency: inactive
[5]
  Z-AUC: -0.226 (inactive)
[5]; [13]
  Z-AUC: -0.662
[5]; measured here: PEO4 Z-AUC
  Z-AUC: 0.0317

## O=C(CSc1nc(-c2ccc(F)cc2)nc2c1Cc1ccccc1O2)Nc1cccc(C(=O)O)c1
[1]
  Potency: inactive
[12]
  Potency: 6.02 µM (active)
[6]
  Potency: 6.01 µM (active) and 151 nM (active)
[7]
  Potency: inactive
[11]
  Potency: inactive
[8]
  Potency: inactive
[9]
  Potency: inactive

## Cc1cc(C)c(Cn2c3ccccc3c3cnn(CC(=O)NCc4ccccn4)c(=O)c32)c(C)c1
[2]
  Potency: 10.7 µM (active)

## Cc1cccc(N2CCN(C(=O)CCC(=O)NNc3nc4ccccc4c4nc(C)nn34)CC2C)c1 (configuration not stated)
[2]
  Potency: 9.52 µM (active)
